Compounds with a hit are over-represented: about 5.7% of the library has one in this group of screens.
GLP-1R agonist: qHTS of GLP-1 Receptor Agonists. HEK293 GLP-1R CRE-luciferase, luminescence, 4-6 h; cells express a hypersensitive GLP-1R form. Potency, µM (titrated, usually from 45.6 µM), actives largely listed as activators. Glucagon-like peptide 1 receptor (Homo sapiens), P43220. 0.007% of 380,000 active
DRD3 agonist: qHTS of D3 Dopamine Receptor Agonist: qHTS. AID 652048, 2013. max activation, %. D(3) dopamine receptor (Homo sapiens), P35462. 0.58% of 410,000 active. D3R DiscoveRx beta-arrestin cells, luminescence, 90 min; in the data active = max activation above about 30%
Target sequence (P35462 whole entry, looked up): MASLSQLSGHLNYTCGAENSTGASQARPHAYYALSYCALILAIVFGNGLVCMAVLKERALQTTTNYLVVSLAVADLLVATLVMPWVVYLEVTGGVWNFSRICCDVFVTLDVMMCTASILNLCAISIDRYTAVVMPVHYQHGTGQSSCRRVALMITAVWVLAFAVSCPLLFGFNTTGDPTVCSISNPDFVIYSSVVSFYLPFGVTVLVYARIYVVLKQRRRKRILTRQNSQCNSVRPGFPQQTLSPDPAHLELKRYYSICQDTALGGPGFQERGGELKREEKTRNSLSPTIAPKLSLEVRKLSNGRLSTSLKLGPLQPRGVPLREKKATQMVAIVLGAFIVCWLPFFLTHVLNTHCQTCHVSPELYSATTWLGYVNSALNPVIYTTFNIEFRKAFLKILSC
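Agonist mode: compounds and dopamine controls were applied to plated cells for 90 min at 37 degrees C after an overnight attachment at 1500 cells/well. Luminescent read-out followed 30 - 60 minutes at room temperature with DiscoveRx detection reagent.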
GLP1R inv ag: qHTS of GLP-1 Receptor Inverse Agonists (Inhibition Mode). 1.6% of 410,000 active. Glucagon-like peptide 1 receptor (Homo sapiens), P43220. HEK293 GLP-1R CRE-luciferase, luminescence, 24 h; GLP-1R form is constitutively active. Potency, µM (series often up to 38.3 µM), hits mostly inhibitors. AID 624417, 2012; note: nearly all actives have a fitted effect of over 55% in size
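GLP-1R inverse agonism mode: basal reporter luminescence in engineered HEK293 cells measured after one day of compound exposure at 37 deg C, with a 12 min room-temperature detection step.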
GLP1R cytotox: qHTS of GLP-1 Receptor Inverse Agonists: Cytotox Screen | HEK293 cAMP-luciferase reporter cells, luminescence, 24 h | Potency, µM (series often up to 38.3 µM), usual class: inhibitors | 0.13% of 410,000 active;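 note: loss of luciferase light is scored as toxicity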
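Seeding density was 200 cells/uL; after overnight-length (12 h) culture, 23 nL compounds went on for 24 h at 37 °C. Readout used a luciferase detection reagent, luminescence taken after 12 min at room temperature.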
ClpP mod: qHTS Assay for Activators of ClpP. ATP-dependent Clp protease proteolytic subunit (Bacillus subtilis (strain 168)), P80244. Potency, µM (series often up to 57.5 µM). 1.9% of 340,000 active. AID 651965, 2013. purified B. subtilis ClpP, FRET peptide cleavage, 20 min; active = well fitted falling curve with a large enough effect; inconclusive = small, poorly fitted or top-dose-only effect; inactive = no such curve, though single readings can be large or run the other way; note: the source files actives as falling curves though it sought activators and does not explain the sign; nearly all actives have a fitted effect of over 65% in size
Target sequence (P80244 whole entry, looked up): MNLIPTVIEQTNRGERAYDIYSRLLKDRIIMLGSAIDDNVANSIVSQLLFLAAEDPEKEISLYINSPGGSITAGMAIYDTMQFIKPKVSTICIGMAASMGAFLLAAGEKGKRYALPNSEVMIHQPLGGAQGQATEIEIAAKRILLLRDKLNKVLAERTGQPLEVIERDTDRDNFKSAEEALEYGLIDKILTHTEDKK
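Buffer: 100 mM Tris/HCl pH8, 100 mM KCl, 0.05% low protease BSA, 2.5% glycerol, 0.01% Tween-20. ClpP 10 microg/mL final; 20 min RT; delta FRET normalized to ADEP and DMSO controls.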
D3 antag: qHTS of D3 Dopamine Receptor Antagonist: qHTS | max response, negative = inhibition, % | D3R cells, DiscoveRx beta-arrestin luminescence, antagonist mode; active compounds read low | D(3) dopamine receptor (Homo sapiens), P35462 | 2.5% of 360,000 active; in the data active = max response below about -50%; inconclusive = no clear call, values can overlap the other calls
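Cells plated overnight at 1500 cells/well, then exposed to library compounds with dopamine controls for 90 minutes at 37 degrees C. DiscoveRx reagent added for 30–60 minutes at room temperature; luminescence read, quantitative HTS format.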
Numbers stand for hits; 0 = inactive; ? = inconclusive; - = no result shown; [ ] = dose if it differs, or a comment. Unless noted, calls come from the whole dose curve; as a rule, active = well fitted curve in the direction sought with a large enough effect; inconclusive = small, poorly fitted or top-dose-only effect, or another doubt; inactive = no such curve, though single readings can be large; an effect the other way counts as inactive or inconclusive.

SMILES | GLP-1R agonist | DRD3 agonist | GLP1R inv ag | GLP1R cytotox | ClpP mod | D3 antag
O=C(Nc1cccc(OC(F)(F)F)c1)c1cccc2c(-c3cccnc3)coc12 | 0 | 0 | ? | 0 | 0 | 0
COc1cc(NC(=O)c2cccnc2)c(OC)cc1NC(=O)c1ccc(Br)cc1 | 0 | 121 | 0 | 0 | - | 0
CC(C)(C)c1ccc2c(S(=O)(=O)O)c(C(C)(C)C)ccc2c1 | 0 | 0 | - | - | - | -
O=C1CCCN1CCCNc1ncnc2c1cnn2-c1ccc(Cl)cc1 | 0 | 0 | 0 | 0 | 0 | 0
CCCCNc1nc(Oc2ccc(=O)n(-c3ccccc3)n2)nc(N(CC)CC)n1 | - | 0 | 0 | 0 | 0 | -
CCOC(=O)C1CCCN(c2nc3c(S(=O)(=O)c4ccc(CC)cc4)nnn3c3ccsc23)C1 (centres undefined) | - | 0 | 0 | 0 | 32µM | -
CC(C)c1ccc(NC(=O)Cn2c(=O)n(CC3CCC(C(=O)NCCc4ccccc4)CC3)c(=O)c3ccccc32)cc1 (centres undefined) | 0 | 0 | 0 | 0 | 0 | -
OCCC1CN(Cc2ccc(Oc3ncccn3)cc2)CCN1Cc1ccc(F)c(F)c1 (centres undefined) | 0 | 0 | 0 | 0 | 0 | -72.3
CCCC(=O)N1CC(=O)Nc2ccc(C)cc2C1c1ccccc1 (centres undefined) | 0 | 0 | 0 | 0 | 18µM | 0
Cc1cc(C(C)(C)C)cc(S(=O)(=O)Nc2ccc(O)c(C(=O)O)c2)c1C | 0 | 0 | 0 | 0 | 0 | 0
O=C(COc1ccc2ccccc2c1Br)N1CCCCC1 | 0 | 0 | 10µM | 0 | 0 | 0
Cc1cccc(Cn2cc(C(=O)Nc3ccc(F)c(C(F)(F)F)c3)ccc2=O)c1 | - | 0 | 10µM | 0 | 0 | -
CCC(=O)Nc1nc2ccccc2n1CCN(C)C | 0 | 0 | 0 | 0 | 0 | -81
O=C(C[n+]1ccncc1)c1cccc([N+](=O)[O-])c1 | - | - | - | - | 0 | -
COc1ccc(N2CCN(C(=O)CN3C(=O)NC4(CCCc5ccccc54)C3=O)CC2)cc1 (centres undefined) | 0 | 0 | ? | 0 | - | -73.6
O=C(/C=C/c1ccc2c(c1)OCO2)NCCSCc1cccc(Cl)c1 | 0 | 0 | ? | 0 | 32µM | ?
COc1ccccc1NC(=O)CSCc1cc(=O)c2cccc(Cl)c2[nH]1 | - | 0 | 0 | 0 | 0 | -
C#C[C@]1(O)CC[C@H]2[C@H]3[C@H](CC[C@@]21C)C1=C(CC(=O)CC1)C[C@@H]3C | 0 | - | - | - | - | -
CSc1ccc(CCNC(=O)Cn2ncc3c(=O)oc4ccccc4c32)cc1 | 0 | 0 | 0 | 0 | 0 | -
COc1ccc(N2CCN(c3oc(-c4ccccc4OC)nc3C#N)CC2)cc1 | 0 | 0 | 0 | 0 | ? | 0
COc1ccc(-c2nc3ccncc3[nH]2)cc1OC | 0 | 0 | 0 | 0 | 28µM | 0
Cc1cc(/C=N/NC(N)=S)c(C)n1-c1ccc(Br)cc1 | 0 | 0 | ? | ? | 0 | -67
CC(C)CCNC(=O)Cn1c(SCc2cccc(F)c2)nc2ccncc21 | - | - | - | - | 0 | -
O=C(c1ccco1)N1CCN(Cc2cccc(F)c2)CC1 | 0 | 36 | 0 | 0 | 0 | 0
COc1cccc(C(=O)N[C@@H](CCSC)c2nc3ccccc3[nH]2)c1 | 0 | 0 | 0 | 0 | 0 | 0
SMILES | GLP-1R agonist | DRD3 agonist | GLP1R inv ag | GLP1R cytotox | ClpP mod | D3 antag
Cc1ccc(C(C)C)c(OCCN(C)C)c1 | 0 | 0 | 0 | 0 | 0 | -75.3
CCCN(C(=O)Cn1cnc2onc(-c3ccc(F)cc3)c2c1=O)c1cccc(Cl)c1 | 0 | 0 | 0 | 0 | 0 | -
Brc1ccc(CNCCCSc2nnnn2-c2ccccc2)cc1 | - | 0 | 0 | 0 | 0 | -
CCOc1ccc(C2Nc3c(C)cccc3-c3cc(C)nn32)cc1 (centres undefined) | - | 0 | ? | 0 | 0 | -
CCOc1ccc(CCNC(=O)Cn2c(-c3cccs3)cc3ccccc32)cc1OCC | - | 0 | 0 | 0 | 8.91µM | -
COc1ccc(N(Cc2cccs2)C(=O)Nc2cccc(Cl)c2)cc1 | - | 0 | 10µM | 0 | 0 | -
COc1ccc(S(=O)(=O)N2CCCCCC2)cc1C(=O)NCc1ccccc1Cl | 0 | 0 | 0 | 0 | 25µM | 0
CC(C)CC(c1nnnn1Cc1ccco1)N1CCN(c2cccc(Cl)c2)CC1 (centres undefined) | 0 | 0 | 10µM | 0 | 0 | 0
Cc1ccc(C(=O)CSc2nnc(CNc3ccc(C)cc3C)n2Cc2ccco2)cc1 | 0 | 0 | 10µM | 0 | 0 | 0
O=C(CNC(=O)c1ccccc1F)OCc1nc2ccccc2s1 | 0 | 0 | 0[0.307 µM] | 0[0.307 µM] | 0 | 0
CCOC(=O)c1sc(N2C(=O)c3oc4ccc(F)cc4c(=O)c3C2c2ccc(C)cc2)nc1C (centres undefined) | - | - | - | - | 0 | -
CC(=O)Nc1ccc(OCC(O)CN2CCN(c3ccc(C)c(Cl)c3)CC2)cc1 (centres undefined) | 0 | 0 | 0 | 0 | 0 | -144
CCCCNC(=O)c1ccc2c(c1)NC(=O)C(CS(=O)(=O)Cc1ccc(F)cc1Cl)N2 (centres undefined) | - | 0 | 0 | 0 | 39.8µM | -
COc1ccc(N2C(=O)CCC(C(=O)N3CCCCC3)C2c2ccc(F)cc2)cc1 (centres undefined) | 0 | 0 | ? | 0 | 13µM | 0
Cc1cccnc1NCc1ccc(O)c2ncccc12 | 0 | 0 | 2.82µM | ? | 0 | -50.6
Cc1ccc(C(=O)N2CCc3cc4c(cc3C2C)OCCCO4)cc1 (centres undefined) | 0 | 0 | 11µM | 0 | 0 | 0
CNS(=O)(=O)c1cn(CC(=O)Nc2cccc(C(F)(F)F)c2)cc1S(=O)(=O)NC | - | 0 | 0 | 0 | 0 | -
CS(=O)(=O)Nc1cccc(C(=O)OCCCOc2ccc(F)cc2)c1 | 0 | 73.6 | ? | 0 | 0 | 0
O=C1C2CCCCN2C(=O)N1CCCN1CCN(c2cccc(C(F)(F)F)c2)CC1 (centres undefined) | 0 | 0 | 0 | 0 | - | -66.6
Cc1cccnc1C1=NOC(Cc2ccccc2)C(=O)N1Cc1ccccc1F (centres undefined) | 0 | 0 | ? | 0 | 0 | 0
COc1cccc(CN2C(=O)c3ccccc3Sc3ccc(C(=O)NCCc4ccc(C)cc4)cc32)c1 | 0 | 0 | 0 | 0 | 0 | -
O=C(CSCc1ccc(F)cc1)N1CCc2c([nH]c3ccccc23)C1c1ccc(F)cc1 (centres undefined) | - | 0 | 4.5µM | 0 | 0 | -
CN(C)CCNc1ncnc2c1cnn2-c1ccc(Cl)cc1 | 0 | 0 | 3.16µM | ? | 0 | -63.8
CCN1CCN(C(=O)c2ccc3c(c2)N(Cc2cccc(Cl)c2)C(=O)c2ccccc2S3=O)CC1 (centres undefined) | - | 0 | 0 | 0 | 0 | -
Cc1cccc(-n2ncc(C(=O)N3CCN(C4CCCCC4)CC3)c2C2CCN(C(=O)OC(C)(C)C)CC2)c1 | - | 0 | 0 | 0 | 0 | -

Screening results: PubChem, National Center for Advancing Translational Sciences (NCATS)
